Assay outcomes deposited in PubChem BioAssay by National Center for Advancing Translational Sciences (NCATS).
This is one part of a sample in which hits are shown more often than they occur.
HT1080 IDH1KD tx = kills HT-1080 cells with IDH1 knockdown; HT-1080 IDH1 knockdown viability, ATP luminescence, 48 h; Potency, µM (series often up to 46.1 µM), without a hit: top-dose activity, negative = toxicity, hits mostly cytotoxic; 360,000 tested, 2% active; AID 686971;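 further: potency means the concentration at half of the fitted maximal effect; 0% = DMSO wells and -100% = cell-free medium wells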
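Cytotoxicity counter-line: IDH1KD HT-1080, 48 h, CellTiter-Glo. Curves classed by r2, magnitude and activity.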
TDP1 cell CPT = growth inhibition of DT40 Tdp1-/-;hTDP1 cells with camptothecin (screen for TDP1 inhibitors) | chicken DT40 Tdp1-/-;hTDP1 cells + 20 nM CPT, ATP luminescence, 48 h | Potency, µM (doses to about 46.2 µM), for the others: at the top dose activity change, negative = growth inhibition, usual class: inhibitors | 420,000 tested, 12% active; further: potency means the concentration at half of the fitted maximal effect; nearly all actives have a fitted effect of over 55% in size
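Chicken DT40 Tdp1-/- cells complemented with human TDP1, 400 cells/well, exposed to compounds plus 20 nM camptothecin for at least 48 h at 37 C; viability read as ATP content by CellTiter-Glo luminescence.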
TDP1 cell noCPT = qHTS for Inhibitors of human tyrosyl-DNA phosphodiesterase 1 (TDP1): qHTS in cells in absence of CPT; DT40 Tdp1-/- hTDP1 cells, no CPT, ATP luminescence, 48 h; Potency, µM (highest dose often 46.2 µM), without a hit: top-dose activity change, negative = growth inhibition, hits mostly inhibitors; AID 686978, 2013; 420,000 tested, 15% active; further: potency means the concentration at half of the fitted maximal effect; nearly all actives have a fitted effect of over 55% in size
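Camptothecin absent (DMSO only). Human TDP1-complemented DT40 knockout cells, 400 cells/well, 37 °C for minimum 48 hr; ATP measured via CellTiter-Glo, 30 min dark incubation, luminescence.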
HT1080-NT tox = kills 2HG-producing HT-1080-NT fibrosarcoma cells; HT-1080-NT fibrosarcoma viability, CellTiter-Glo ATP luminescence, 48 h; Potency, µM (doses to about 46.1 µM), for the others: top-dose activity, negative = less viability, usual class: cytotoxic; 360,000 tested, 1.6% active;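 further: NT is the 2HG producing partner of a matched IDH1 knockdown line; potency means the concentration at half of the fitted maximal effect; 0% = DMSO-treated cells and -100% = media-only wells without cells; nearly all actives have a fitted effect of over 55% in size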
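Luminescent CellTiter-Glo readout after 48 hours of compound exposure at 37 degrees C defined viability of HT-1080-NT cells. Activity was normalized to DMSO wells and cell-free media wells; concentration-response curves were fitted and assigned curve classes.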
ALOX12 inh = ALOX12 (human) lipoxygenase inhibition | P18054 | purified 12hLO, xylenol orange hydroperoxide absorbance | Potency, µM (highest dose often 108 µM), for inactives: at the top dose activity change, negative = inhibition, most hits filed as inhibitors | 580,000 tested, 1.1% active; further: potency means the concentration at half of the fitted maximal effect
Target sequence (P18054 whole entry, looked up): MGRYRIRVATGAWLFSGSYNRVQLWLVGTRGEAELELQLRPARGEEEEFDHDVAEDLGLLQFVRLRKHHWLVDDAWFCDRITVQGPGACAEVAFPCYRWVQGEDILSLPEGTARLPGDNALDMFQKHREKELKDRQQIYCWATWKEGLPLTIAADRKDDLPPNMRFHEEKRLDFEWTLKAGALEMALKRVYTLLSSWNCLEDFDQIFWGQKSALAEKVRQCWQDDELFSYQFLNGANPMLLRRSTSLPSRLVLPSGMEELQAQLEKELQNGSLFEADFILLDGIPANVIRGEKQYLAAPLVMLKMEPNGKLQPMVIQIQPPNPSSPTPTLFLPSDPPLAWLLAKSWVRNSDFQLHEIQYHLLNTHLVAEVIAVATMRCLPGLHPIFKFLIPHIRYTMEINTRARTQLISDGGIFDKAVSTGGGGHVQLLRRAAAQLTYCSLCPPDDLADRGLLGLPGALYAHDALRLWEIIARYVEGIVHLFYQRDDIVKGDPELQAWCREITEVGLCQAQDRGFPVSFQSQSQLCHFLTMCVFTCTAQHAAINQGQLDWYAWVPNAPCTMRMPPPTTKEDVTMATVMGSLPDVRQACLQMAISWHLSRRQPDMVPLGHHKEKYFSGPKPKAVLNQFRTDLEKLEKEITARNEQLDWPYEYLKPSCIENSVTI
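Hydroperoxide product was detected by ferrous iron/xylenol orange as the 573 to 405 nm absorbance ratio. Arachidonic acid at 40 uM (final) was turned over for 30 min at room temperature by 150 nM human 12hLO, pH 7.0 Hepes buffer, after 15 min compound preincubation.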
IL1B secr inh = blocks inflammasome-driven IL-1 beta release; THP-1 LPS/ATP IL-1B secretion, AlphaLISA, 16 h; hits give low values; activity change, % at 57.5 µM; 360,000 tested, 4.7% active; AID 743279; in the data active means activity change below about -50%; inconclusive means mostly about -30% to -49%
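THP-1 cells pretreated 1 hr with compounds (up to 57.5 uM final), then stimulated with LPS (250 ng/mL final) plus ATP (1.25 mM final); secreted IL-1B measured by AlphaLISA after 16 hr, decreased signal indicating inhibition.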
Starred values were filed as active, the others as inactive; i = inactive; ? = inconclusive; . = not tested or not shown; ! = a repeat was not active; [ ] = another dose, or the depositor's remark. Unless noted, the call rests on the fitted dose curve; in most records, active means well fitted curve in the direction sought with a large enough effect; inconclusive means small, poorly fitted or top-dose-only effect, or another doubt; inactive means no such curve, though single readings can be large; an effect the other way counts as inactive or inconclusive. Unless noted, on the % scale 0 is the no-effect control and ±100 the full control effect.

SMILES | HT1080 IDH1KD tx | TDP1 cell CPT | TDP1 cell noCPT | HT1080-NT tox | ALOX12 inh | IL1B secr inh
COc1cc(Br)c(C[N+]2(CCOCCC3CCC4CC3C4(C)C)CCOCC2)cc1OC (stereo not drawn) | . | 1.9µM* | 1.9µM* | . | . | .
COc1ccc(-c2oc(=O)c3cc(OC)c(OC)cc3c2C#C[C@]2(O)CC[C@H]3[C@@H]4CCc5cc(OC)ccc5[C@H]4CC[C@@]32C)cc1 | 5% | ? | 16µM* | 2% | ? | 7
Cc1nn(-c2ccccc2)c(N2CCCC2)c1/C=N/NC(=S)Nc1ccccc1C(F)(F)F | 3% | ? | ? | 3% | 35µM* | -11
COc1cc(-c2nnc3n2C(C)(C)Cc2cc(C)c(C)cc2-3)cc(OC)c1OC | . | . | . | . | -33% | .
NC1=C(Cl)C(=O)c2ccccc2C1=O | ? | 5.2µM* | 4.6µM* | ? | ? | -13
O=C(CC[C@@H]1CNC(=O)[C@@H]2C[C@H](NC(=O)c3cccc(F)c3)CN12)NCc1cccnc1 | . | . | . | . | 72%[176 µM] | .
CC(C)(C)NC(=O)NC(=O)COC(=O)Cc1c(Cl)cccc1Cl | 0% | -1% | -28% | -16% | 15% | -54*
COc1ccccc1C(=O)NCC(c1cccs1)N1CCc2ccccc21 (stereo not drawn) | -15% | 21µM* | 18µM* | -1% | -6% | -1
CCCCOC(=O)c1ccc(NC(=O)CSc2nc3c(c(=O)[nH]2)CCCC3)cc1 | . | ? | 13µM* | . | ? | .
Cc1ccc(C(=O)Nc2cc(-c3nn(C)c(=O)c4ccccc34)ccc2N2CCOCC2)cc1 | . | . | . | . | 6% | .
CC(C)c1nnc(NC(=O)C(Sc2ccccc2)c2ccccc2)s1 (stereo not drawn) | . | . | . | . | 24% | .
Cc1ccccc1Nc1cc(C)c2ccccc2n1 | . | . | . | . | 4% | .
CCc1ccc(C(=O)c2cn(CC(=O)Nc3cccc(OC)c3)c3ccc(OC)cc3c2=O)cc1 | . | ? | 23µM* | . | -28% | .
CCc1cccc(NC(=O)CSc2ncc3c(n2)-c2ccccc2N(CC)S3(=O)=O)c1 | . | -32% | -30% | . | -30% | .
COc1cccc(CN2CCC(C(=O)N3CCC(C)CC3)CC2)c1 | 2% | 7% | -5% | 4% | 0% | 3
Cn1cc(C(=O)N(CCN2CCOCC2)C2CCCC2)c2ccccc21 | . | . | . | . | -2% | .
CCn1nc(C)cc1-c1nnc(SCC(=O)Nc2ccccc2)n1CCCOC | 10% | -9% | -19% | 8% | 164% | .
CC(C)(C)c1ccc(CC(=O)N2CCC2(C)C(=O)NCc2cccs2)cc1 (stereo not drawn) | -2% | 12µM* | 10µM* | -18% | 0% | 0
CCOC(=O)c1sc(N)c(C(=O)OC)c1C | 19% | -1% | -5% | 26% | -6% | 1
CN1CCN(c2ccc(S(=O)(=O)N3CCCCC3)cc2NC(=O)c2ccc(C#N)cc2)CC1 | 9% | -2% | 4% | 15% | -9% | 15
Cc1ccc(-c2ccc(/C=C(\C#N)c3nc4ccccc4[nH]3)o2)c(Br)c1 | . | . | . | . | 5% | .
CN(CCC#N)C(=O)CSc1ncc(-c2ccc(Cl)cc2)o1 | . | . | . | . | -45% | .
Oc1cccc(C2c3[nH]c4ccccc4c3CCN2Cc2ccc3c(c2)CCO3)c1 (stereo not drawn) | 23µM* | ? | 21µM* | 21µM* | 37% | -93*
CCOc1ccccc1NC(=O)CSc1nc2cc(O)ccc2c(=O)n1-c1ccc(OC)c(OC)c1 | ? | 18µM* | ? | ? | 4% | 34
Cc1cc(C(=O)N2CCCC(CCc3c(F)cccc3F)C2)no1 (stereo not drawn) | . | . | . | . | 62% | .
SMILES | HT1080 IDH1KD tx | TDP1 cell CPT | TDP1 cell noCPT | HT1080-NT tox | ALOX12 inh | IL1B secr inh
COc1ccc(C(=O)NNC(=S)NC(=O)c2cccs2)cc1 | ? | 15µM* | ? | ? | ? | 91
COc1ccccc1OCCNc1cc(N2CCCCC2)ccc1[N+](=O)[O-] | 0% | ? | ? | 1% | 4% | -26
O=C(OCc1cccc(Cl)c1)c1cc([N+](=O)[O-])ccc1N1CCOCC1 | ? | ? | ? | -23% | -19% | ?
Cc1noc(C)c1-c1ccc(C(=O)Nc2ccc(C(C)C)cc2)c2occc12 | ? | 12µM* | 10µM* | ? | -2% | 34
O=C(Nc1cccc(-c2nc3ccccc3o2)c1)c1ccc([N+](=O)[O-])cc1 | . | . | . | . | 0% | .
COc1ccc2c(c1)c(=O)c(C(=O)c1ccc(C)cc1)cn2CC(=O)Nc1ccc(F)cc1 | -24% | ? | 16µM* | -25% | -7% | -15
CCC(=O)N1CCN(c2ccc(NC(=O)c3c(OC)cccc3OC)cc2)CC1 | . | . | . | . | 14% | .
FC(F)(F)c1nnc2c(Sc3ccccc3)nc3ccc(Cl)cc3n12 | -12% | 0.65µM* | 0.58µM* | 9.2µM* | -5% | -70*
NC(=O)C1CCN(C(=O)CCNc2ncnc3nc[nH]c23)CC1 | . | . | . | . | 2% | .
CC(=O)Nc1ccc(S(=O)(=O)Nc2ccc(Cc3ccncc3)cc2)cc1 | -6% | ? | 9.2µM* | ? | 7% | -5
Cc1ccc(C)c(Cn2nnc(C(=O)Nc3ccc4c(c3)OCCO4)c2N)c1 | -13% | ? | ? | -11% | -2% | -17
Fc1ccc(C(c2nnnn2C2CCCC2)N2CCc3ccccc32)cc1 (stereo not drawn) | -5% | ? | 23µM* | -1% | 0% | -6
CSc1ccc(NC(=O)C2(C)CCN2C(=O)c2cc(C)n(C)n2)cc1 (stereo not drawn) | 8% | ? | 21µM* | 2% | -3% | -4
Cn1nc(C(=O)N2CCC3(CC2)N=C(c2ccccc2)NO3)c2ccccc21 | . | . | . | . | 59% | .
O=C(C[n+]1ccccc1)c1cccc([N+](=O)[O-])c1 | . | -8% | -3% | . | . | .
O=C(C[C@H]1C[C@H](C(=O)N2CCOCC2)[C@@]2(CCC3CCCC3)c3[nH]c4ccc(Cl)cc4c3CCN2C1=O)NCCN1CCOCC1 | 7% | ? | ? | 8% | -8% | -2
COc1ccc(S(=O)(=O)N(C)[C@H]2C[C@H]3c4cc(Oc5ccccc5C)ccc4CCN3C(=O)[C@H]2[C@H](C)O)cc1 | ? | 9.2µM* | 6.5µM* | -22% | ? | ?
CCCOc1ccc2oc(=O)c3c(c2c1)CCCN3C(=O)CN1CCCC(C(=O)OCC)C1 (stereo not drawn) | -7% | ? | 23µM* | -4% | 0% | 10
CC1=C(C(=O)N2CCOCC2)CC(CC(=O)NCc2ccco2)C(=O)N1Cc1ccc(C(C)(C)C)cc1 (stereo not drawn) | -5% | 29µM* | 21µM* | -7% | 4% | -16
Cc1ccc(Nc2c(-c3cccnc3)nc3ccc(Br)cn23)cc1 | 8% | ? | ? | 0% | -15% | 3
Brc1ccc(CSc2ncn[nH]2)cc1 | -27% | -11% | -8% | -15% | 5% | -13
O=C(NCCCN1CCOCC1)c1ccc(Cl)c([N+](=O)[O-])c1 | 13% | 7% | -3% | 15% | i | -2
CCOC(=O)C1=C[C@@H](C(C)(C)C)N(S(=O)(=O)c2ccc([N+](=O)[O-])cc2)[C@H]1c1cccc(Cl)c1 | . | . | . | . | 1% | .
